Test results published in publication PMC11006913.

What follows are sequences tested against HOXA4 (Homo sapiens, UniProt Q00056 201-287, W262F) (assay: PBM; 200 nM protein, PBS). Details: dsDNA, one strand shown.
Chain of HOXA4 (Q00056 201-287 W262F): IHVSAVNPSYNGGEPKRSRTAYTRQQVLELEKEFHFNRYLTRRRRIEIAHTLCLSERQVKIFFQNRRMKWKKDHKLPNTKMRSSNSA

Question: How did the binding signal turn out when TAATGACA was run?
Answer: 11.7 upbm affinity estimate (log intensity, higher = more binding, comparable within an allelic series)

Question: CGCCGGGC was tested. Which binding signal did it give?
Answer: 9.99 upbm affinity estimate (log intensity, higher = more binding, comparable within an allelic series)

Question: How did the binding signal turn out when CTGGCGGC was run?
Answer: 9.86 upbm affinity estimate (log intensity, higher = more binding, comparable within an allelic series)

Question: How did the binding signal turn out when ACCTCTCG was run?
Answer: 9.82 upbm affinity estimate (log intensity, higher = more binding, comparable within an allelic series)

Question: With CCAGGCAG as the sequence, how does the binding signal read?
Answer: 9.95 upbm affinity estimate (log intensity, higher = more binding, comparable within an allelic series)

Question: ATTAATCA was tested. Which binding signal did it give?
Answer: 11.4 upbm affinity estimate (log intensity, higher = more binding, comparable within an allelic series)

Question: TAATGATA was tested. Which binding signal did it give?
Answer: 11.6 upbm affinity estimate (log intensity, higher = more binding, comparable within an allelic series)

Question: How did the binding signal turn out when ACCGCCGG was run?
Answer: 9.75 upbm affinity estimate (log intensity, higher = more binding, comparable within an allelic series)

Question: With TTAATGAA as the sequence, how does the binding signal read?
Answer: 11.8 upbm affinity estimate (log intensity, higher = more binding, comparable within an allelic series)

Question: Which binding signal does the source give for ATCATTAC here?
Answer: 11.2 upbm affinity estimate (log intensity, higher = more binding, comparable within an allelic series)

Question: With CCTAATGA as the sequence, how does the binding signal read?
Answer: 11.6 upbm affinity estimate (log intensity, higher = more binding, comparable within an allelic series)

Question: How did the binding signal turn out when ATAATGAT was run?
Answer: 11.5 upbm affinity estimate (log intensity, higher = more binding, comparable within an allelic series)

Question: For GGTAATGA, which binding signal is on record?
Answer: 11.2 upbm affinity estimate (log intensity, higher = more binding, comparable within an allelic series)

Question: For CATAATGA, which binding signal is on record?
Answer: 11.3 upbm affinity estimate (log intensity, higher = more binding, comparable within an allelic series)

Question: CATCATTA was tested. Which binding signal did it give?
Answer: 11.8 upbm affinity estimate (log intensity, higher = more binding, comparable within an allelic series)

Question: For ACCCGTGG, which binding signal is on record?
Answer: 9.9 upbm affinity estimate (log intensity, higher = more binding, comparable within an allelic series)

Question: Which binding signal does the source give for TATAATGA here?
Answer: 11.2 upbm affinity estimate (log intensity, higher = more binding, comparable within an allelic series)

Question: Which binding signal does the source give for ATAATGAC here?
Answer: 11.4 upbm affinity estimate (log intensity, higher = more binding, comparable within an allelic series)

Question: For CGGCGGTC, which binding signal is on record?
Answer: 9.76 upbm affinity estimate (log intensity, higher = more binding, comparable within an allelic series)

Question: For GATAATGA, which binding signal is on record?
Answer: 11.6 upbm affinity estimate (log intensity, higher = more binding, comparable within an allelic series)

Question: Which binding signal does the source give for GGCCCCCA here?
Answer: 9.82 upbm affinity estimate (log intensity, higher = more binding, comparable within an allelic series)

Question: For CGGGCTTC, which binding signal is on record?
Answer: 9.77 upbm affinity estimate (log intensity, higher = more binding, comparable within an allelic series)

Question: How did the binding signal turn out when CCCTTGCG was run?
Answer: 9.81 upbm affinity estimate (log intensity, higher = more binding, comparable within an allelic series)

Question: With CAGGCCCC as the sequence, how does the binding signal read?
Answer: 9.81 upbm affinity estimate (log intensity, higher = more binding, comparable within an allelic series)

Question: ATTCATTA was tested. Which binding signal did it give?
Answer: 11.6 upbm affinity estimate (log intensity, higher = more binding, comparable within an allelic series)

The sequences below were run against ALX3 (Homo sapiens, UniProt O95076 139-225, N203S) (assay: PBM; 200 nM protein, PBS). Details: dsDNA, one strand shown.
Chain of ALX3 (O95076 139-225 N203S): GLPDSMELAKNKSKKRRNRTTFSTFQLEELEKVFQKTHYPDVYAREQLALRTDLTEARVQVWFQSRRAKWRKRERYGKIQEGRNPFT

Question: CCAGGCAG was tested. Which binding signal did it give?
Answer: 7.76 upbm affinity estimate (log intensity, higher = more binding, comparable within an allelic series)

Question: Which binding signal does the source give for ATTAATCA here?
Answer: 8.61 upbm affinity estimate (log intensity, higher = more binding, comparable within an allelic series)

Question: Which binding signal does the source give for ACCGCCGG here?
Answer: 7.69 upbm affinity estimate (log intensity, higher = more binding, comparable within an allelic series)

Question: With CAGACCCC as the sequence, how does the binding signal read?
Answer: 7.74 upbm affinity estimate (log intensity, higher = more binding, comparable within an allelic series)

Question: Which binding signal does the source give for CCCTTGCG here?
Answer: 7.67 upbm affinity estimate (log intensity, higher = more binding, comparable within an allelic series)

Question: For CAGGCCCC, which binding signal is on record?
Answer: 7.69 upbm affinity estimate (log intensity, higher = more binding, comparable within an allelic series)

What follows are sequences tested against HOXA2 (Homo sapiens, UniProt O43364 129-215) (assay: PBM; 200 nM protein, PBS). Details: dsDNA, one strand shown.
Chain of HOXA2 (O43364 129-215): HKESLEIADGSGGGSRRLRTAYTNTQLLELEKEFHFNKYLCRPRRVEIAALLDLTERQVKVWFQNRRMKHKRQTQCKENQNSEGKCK

Question: With TAATGACA as the sequence, how does the binding signal read?
Answer: 12.5 upbm affinity estimate (log intensity, higher = more binding, comparable within an allelic series)

Question: For CGCCGGGC, which binding signal is on record?
Answer: 7.24 upbm affinity estimate (log intensity, higher = more binding, comparable within an allelic series)

Question: With CTGGCGGC as the sequence, how does the binding signal read?
Answer: 7.36 upbm affinity estimate (log intensity, higher = more binding, comparable within an allelic series)

Question: For TAATGATA, which binding signal is on record?
Answer: 12.3 upbm affinity estimate (log intensity, higher = more binding, comparable within an allelic series)

Question: For ACCGCCGG, which binding signal is on record?
Answer: 7.23 upbm affinity estimate (log intensity, higher = more binding, comparable within an allelic series)

Question: With TTAATGAA as the sequence, how does the binding signal read?
Answer: 12.1 upbm affinity estimate (log intensity, higher = more binding, comparable within an allelic series)

Question: CCTAATGA was tested. Which binding signal did it give?
Answer: 12.4 upbm affinity estimate (log intensity, higher = more binding, comparable within an allelic series)

Question: With ATAATGAT as the sequence, how does the binding signal read?
Answer: 12.1 upbm affinity estimate (log intensity, higher = more binding, comparable within an allelic series)

Question: Which binding signal does the source give for GGTAATGA here?
Answer: 12.1 upbm affinity estimate (log intensity, higher = more binding, comparable within an allelic series)

Question: How did the binding signal turn out when CATAATGA was run?
Answer: 12.1 upbm affinity estimate (log intensity, higher = more binding, comparable within an allelic series)

Question: For CATCATTA, which binding signal is on record?
Answer: 12.3 upbm affinity estimate (log intensity, higher = more binding, comparable within an allelic series)

Question: For TATAATGA, which binding signal is on record?
Answer: 12.1 upbm affinity estimate (log intensity, higher = more binding, comparable within an allelic series)

Question: ATAATGAC was tested. Which binding signal did it give?
Answer: 12.4 upbm affinity estimate (log intensity, higher = more binding, comparable within an allelic series)

Question: Which binding signal does the source give for GATAATGA here?
Answer: 12.3 upbm affinity estimate (log intensity, higher = more binding, comparable within an allelic series)

The sequences below were run against VAX1 (Homo sapiens, UniProt Q5SQQ9 86-172, K157R) (assay: PBM; 200 nM protein, PBS). Details: dsDNA, one strand shown.
Chain of VAX1 (Q5SQQ9 86-172 K157R): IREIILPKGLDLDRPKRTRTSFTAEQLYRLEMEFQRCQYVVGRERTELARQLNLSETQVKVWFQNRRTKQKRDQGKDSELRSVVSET

Question: For TAATGACA, which binding signal is on record?
Answer: 12.5 upbm affinity estimate (log intensity, higher = more binding, comparable within an allelic series)

Question: Which binding signal does the source give for TCCCAGGA here?
Answer: 7.24 upbm affinity estimate (log intensity, higher = more binding, comparable within an allelic series)

Question: TAATGATA was tested. Which binding signal did it give?
Answer: 12.3 upbm affinity estimate (log intensity, higher = more binding, comparable within an allelic series)

Question: Which binding signal does the source give for ACCGCCGG here?
Answer: 7.38 upbm affinity estimate (log intensity, higher = more binding, comparable within an allelic series)

Question: With TTAATGAA as the sequence, how does the binding signal read?
Answer: 12.4 upbm affinity estimate (log intensity, higher = more binding, comparable within an allelic series)

Question: CCTAATGA was tested. Which binding signal did it give?
Answer: 13 upbm affinity estimate (log intensity, higher = more binding, comparable within an allelic series)

Question: How did the binding signal turn out when CAGACCCC was run?
Answer: 6.94 upbm affinity estimate (log intensity, higher = more binding, comparable within an allelic series)

Question: GGTAATGA was tested. Which binding signal did it give?
Answer: 12.5 upbm affinity estimate (log intensity, higher = more binding, comparable within an allelic series)

Question: For CATCATTA, which binding signal is on record?
Answer: 12.7 upbm affinity estimate (log intensity, higher = more binding, comparable within an allelic series)

Question: ATAATGAC was tested. Which binding signal did it give?
Answer: 12.3 upbm affinity estimate (log intensity, higher = more binding, comparable within an allelic series)

Question: For GATAATGA, which binding signal is on record?
Answer: 12.5 upbm affinity estimate (log intensity, higher = more binding, comparable within an allelic series)

What follows are sequences tested against HOXB6 (Homo sapiens, UniProt P17509 132-218) (assay: PBM; 200 nM protein, PBS). Details: dsDNA, one strand shown.
Chain of HOXB6 (P17509 132-218): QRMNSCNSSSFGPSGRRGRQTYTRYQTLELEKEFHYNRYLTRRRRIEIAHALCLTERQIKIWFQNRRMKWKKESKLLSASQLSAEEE

Question: Which binding signal does the source give for TAATGACA here?
Answer: 11.7 upbm affinity estimate (log intensity, higher = more binding, comparable within an allelic series)

Question: For CCAGGCAG, which binding signal is on record?
Answer: 9.1 upbm affinity estimate (log intensity, higher = more binding, comparable within an allelic series)

Question: Which binding signal does the source give for CCGGACCA here?
Answer: 8.79 upbm affinity estimate (log intensity, higher = more binding, comparable within an allelic series)

Question: For CGCCGAAG, which binding signal is on record?
Answer: 9.15 upbm affinity estimate (log intensity, higher = more binding, comparable within an allelic series)

Question: CGGGGGTC was tested. Which binding signal did it give?
Answer: 9.04 upbm affinity estimate (log intensity, higher = more binding, comparable within an allelic series)

Question: For GTGGGGGA, which binding signal is on record?
Answer: 9.14 upbm affinity estimate (log intensity, higher = more binding, comparable within an allelic series)

Question: For ATAATGAC, which binding signal is on record?
Answer: 11.7 upbm affinity estimate (log intensity, higher = more binding, comparable within an allelic series)
